# Measured values reported in PubChem BioAssay AID1347075 (National Center for Advancing Translational Sciences (NCATS), 2019).
# The campaign covered roughly 400,000 compounds. About 5,500 (1.4%) were called active. Entries that show only a call come without a potency. Another 9% or so got no clear call; they are omitted. The sample holds actives, similar compounds and a random draw of the others, so the mix is not that of the screen. Calls follow the shape of the dose curve; as a rule, active = well fitted cell-killing curve with a large enough effect; inconclusive = small, poorly fitted or top-dose-only effect, or effect the other way; inactive = flat fitted curve, though single readings scatter.
# Experiment: qHTS assay for MDR1-selective chemotherapeutics: Primary screen using the parental adenocarcinoma cell KB-3-1; also: nearly all actives have a fitted effect of over 60% in size
# Settings: KB-3-1 viability, CellTiter-Glo ATP luminescence, 72 h; series mostly up to 46.1 µM
# Summary of the method: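 Parental KB-3-1 adenocarcinoma cells in phenol-red-free DMEM with 10% FBS were pin-treated with compounds at several concentrations, incubated 72 h at 37 °C, and viability read by CellTiter-Glo luminescence; concentration-effect curves were fitted after normalization.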
# Potency is read from the fitted curve at half-maximal effect.
row,SMILES,Potency
1,CC(C)c1ccc(-c2noc(C3CCCN(S(C)(=O)=O)C3)n2)cc1 (stereo unspecified),20.6 µM (active)
2,Cc1cc(-c2ccc(S(=O)(=O)N3CCN(c4cccc(C(F)(F)F)c4)CC3)s2)on1,inactive
3,CC(=O)N1CCCc2cc(S(=O)(=O)N3CCC(C(=O)NCc4ccc(C)cc4)CC3)ccc21,inactive
4,COc1ccc(-c2cc(NC=O)c3ncc(-c4cccc(C(=O)N(C)C)c4)n3c2)c(OC)c1,inactive
5,CN(C)c1ccc(/C=C/c2sc3ccccc3[n+]2C)cc1,6.51 µM (active)
6,CCCCOC(=O)CSc1ncnc2sc3c(c12)CCC(C)C3 (stereo unspecified),inactive
7,Cc1nc2c(-c3ccccc3)c(C)nn2c(C)c1CCC(=O)NCCc1ccccc1,inactive
8,Cc1cc(Cl)ccc1OCC(=O)N(Cc1ccc(N(C)C)cc1)C1CCS(=O)(=O)C1 (stereo unspecified),inactive
9,CC(C)(O)C#Cc1ccc(CN2CCC(CO)(CCc3ccccc3)CC2)cc1,inactive
10,CC(C)Cn1c(-c2ccc(S(=O)(=O)N3CCOCC3)cc2)csc1=Nc1cc(Cl)ccc1Cl,inactive
11,CSc1cccc(NC(=O)CSc2ccccc2)c1,inactive
12,CN(Cc1cncn1C)c1ncnc2ccc(-c3ccc4c(c3)OCO4)cc12,inactive
13,Cc1cccc(-n2ccnc2SCC(=O)Nc2cc(C(F)(F)F)ccc2Cl)c1,inactive
14,COc1ccc(NC(=O)CSc2nccn2Cc2ccc3c(c2)OCO3)cc1,inactive
15,O=C(Nc1nc(-c2ccc3c(c2)OCO3)cs1)c1ccncc1,2.91 µM (active)
16,Cc1c(/C=N\NC(=O)c2cc3ccccc3o2)c2ccccc2n1C,8.2 µM (active)
17,O=C(CCS(=O)(=O)c1cc(Br)cc2c1N(C(=O)C1CC1)CC2)Nc1ccc(C(F)(F)F)cc1,inactive
18,CC1(C)Cc2ccccc2-c2c[nH]c(=O)n21,inactive
19,COc1cc(CNCCSc2nnnn2C)ccc1OCc1ccc(Cl)cc1Cl,inactive
20,Cc1ccc(CNC(=O)CSc2c(C)cnc3c2c(=O)n(C)c(=O)n3C)cc1,inactive
21,Cc1cccc(CC(=O)N2CC(=O)Nc3ccc(F)cc3C2c2ccccc2)c1 (stereo unspecified),inactive
22,CCOC(=O)c1c(NC(=O)CSc2cn(CCNC(=O)c3cccc(C(F)(F)F)c3)c3ccccc23)sc2c1CCC2,inactive
23,Cc1ccccc1NC(=O)Cn1cc(C(=O)c2cccs2)c2ccccc21,inactive
24,COc1ccccc1Cn1c(CO)nc2ccccc21,inactive

row,SMILES,Potency
1,COc1cc(CCC(=O)N2CCN(c3ccccc3Cl)CC2)cc(OC)c1OC,inactive
2,CCC(C)[C@H]1COCCS(=O)(=O)N1Cc1ccc(C)cc1 (stereo partly specified),inactive
3,O=S(=O)(c1ccc2c(c1)OCCO2)N1CCc2ccccc21,inactive
4,Cc1ccc(CNC(=O)CSC2=Nc3ccccc3C3=NC(C)C(=O)N23)cc1 (stereo unspecified),inactive
5,CCc1ccccc1OCC(=O)Nc1ccc(C)c(S(=O)(=O)N2CCCCCC2)c1,18.4 µM (active)
6,Cc1ccc(C(=O)N2c3ncnn3C3(CCCCC3)[C@@H]3CCCC[C@@H]32)cc1,inactive
7,O=C(COc1ccccc1C(=O)Nc1ccccc1)Nc1cccc(F)c1,inactive
8,CCOC(=O)N1CCN(S(=O)(=O)c2ccc(Br)cc2)CC1,inactive
9,CCCC(=O)Nc1cccc(NC(=S)NC(=O)C(C)Oc2ccc(Cl)cc2Cl)c1 (stereo unspecified),inactive
10,CCCSc1nc2sc3c(c2c(=O)n1-c1cccc(Br)c1)CC(C)(C)OC3,inactive
11,Clc1ccc2nc(-c3ccccc3)nc(C(Cl)Cl)c2c1,3.26 µM (active)
12,Cc1cccc(NC(=O)c2ccc([N+](=O)[O-])o2)c1,9.2 µM (active)
13,CCOC(=O)c1cc(-c2sc(NC(=O)c3ccccc3)nc2C)n(CCO)n1,inactive
14,Cc1cccn2c(=O)c3cc(C(=O)NC(C)c4ccccc4)c(=N)n(CCCO)c3nc12 (stereo unspecified),inactive
15,CCN(Cc1ccccc1)S(=O)(=O)c1ccc2c(c1)CCCN2C(C)=O,inactive
16,CCN(CC)c1ccc(NC(=O)c2ccc(Cl)nc2)cc1,5.17 µM (active)
17,C=CCNC(=O)c1ccc2nc(-c3ccco3)c(-c3ccco3)nc2c1,inactive
18,N#Cc1ccc(C(=O)Nc2nc(-c3cccs3)c(C(=O)C(F)(F)F)s2)cc1,5.8 µM (active)
19,O=S1(=O)N=C(Oc2cccc(Br)c2)c2ccccc21,inactive
20,COc1ccc(N2CCN(C(=O)COc3ccc4c(C)cc(=O)oc4c3)CC2)cc1,inactive
21,Cc1ccc(CN2CCC(CNC(=O)c3cnn(-c4ccccc4Cl)c3C3CCN(C(=O)OC(C)(C)C)CC3)CC2)cc1,inactive
22,CC(C)c1nnc(NC(=O)COC(=O)/C=C/c2ccc([N+](=O)[O-])cc2)s1,inactive
23,CCN(Cc1ccccc1)Cc1c(O)ccc2c(=O)c(-c3ccc(Cl)cc3Cl)coc12,inactive
24,CC[n+]1cc(C)ccc1/C=C/c1ccc(N(C)C)cc1,1.84 µM (active)

row,SMILES,Potency
1,CCCOc1ccc(-c2cccc(NS(=O)(=O)c3ccccc3)c2)nn1,inactive
2,COc1cccc(CNC(=O)Cc2csc3nc(-c4ccccc4)cn23)c1,inactive
3,CCOC(=O)c1ccc(N2C(=O)c3n[nH]c(C)c3C2c2ccc(O)c(OC)c2)cc1 (stereo unspecified),inactive
4,COc1ccccc1N1CCN(C(=O)c2cc(=O)c3cc(C)cc(C)c3o2)CC1,0.206 µM (active)
5,O=c1c2ccccc2n(Cc2cccc(Cl)c2)c(=O)n1Cc1ccccc1,inactive
6,Cc1cccc(OCCSc2nc3ccccc3n2CC(=O)N2CCCCC2)c1C,inactive
7,O=C1/C(=C\c2ccccc2Cl)SC(=S)N1CCC(=O)N1CCCc2ccccc21,23.1 µM (active)
8,O=C1CC(c2ccc(F)cc2F)c2cc3c(cc2N1)OCO3 (stereo unspecified),inactive
9,CCCC[C@H]1COCCS(=O)(=O)N1Cc1cccc(Cl)c1,inactive
10,COc1ccc(-c2noc(CSc3nc(C)cc(=O)[nH]3)n2)cc1OC,inactive
11,O=C(Cn1cnc2c(cnn2-c2ccccc2)c1=O)NCc1ccccc1,8.2 µM (active)
12,COc1ccc(Cl)cc1NC(=O)CSc1nc(-c2cccs2)cc(C(F)(F)F)n1,inactive
13,CC(C)Oc1cccc(-c2cnc(N3CCC(C(N)=O)CC3)s2)c1,inactive
14,COc1ccc(-c2nc3c(s2)CCc2onc(-c4ccc(OC)cc4)c2-3)cc1,20.6 µM (active)
15,CC(=O)N1c2ccc(S(=O)(=O)N3CCCCCC3)cc2CC1C(=O)NCc1ccccc1C (stereo unspecified),inactive
16,CCOC(=O)CSC1=C(C#N)C(c2sccc2C)CC(=O)N1 (stereo unspecified),5.01 µM (active)
17,CN(Cc1ccccc1)S(=O)(=O)c1ccc(F)c(C(=O)Nc2cccc(Cl)c2Cl)c1,inactive
18,CCOc1ccc(CCNC(=O)c2ccc3c(c2)sc2nc(-c4ccc(F)cc4)cn23)cc1OCC,inactive
19,CCOC(=O)c1ccc(NC(=O)Cn2cc(S(=O)(=O)Cc3ccccc3F)c3ccccc32)cc1,inactive
20,CCc1cc2c(N3CCN(c4nnc(CC)s4)CC3)ncnc2s1,9.2 µM (active)
21,CSc1nnc(NC(=O)c2nc(S(=O)(=O)Cc3ccc(C)cc3)ncc2Cl)s1,16.4 µM (active)
22,CCCCn1c(=N)c(S(=O)(=O)c2ccccc2)cc2c(=O)n3cccc(C)c3nc21,inactive
23,CCOc1ccc(NC(=O)Cn2c(=O)n(CCCC(=O)NCc3ccc4c(c3)OCO4)c(=O)c3ccccc32)cc1,inactive
24,COc1ccccc1CNC(=O)CCn1c(=O)c2ccccc2n(CC(=O)Nc2ccc(Br)cc2F)c1=O,inactive

row,SMILES,Potency
1,CN1C(=O)c2ccccc2Sc2ccc(NC(=O)Cc3ccc(Cl)cc3)cc21,inactive
2,COc1cc(CNCCN(C)C)ccc1OCc1c(F)cccc1Cl,inactive
3,O=C(NNS(=O)(=O)c1ccc(F)cc1)c1ccc([N+](=O)[O-])cc1Cl,inactive
4,COc1ccc(NC(=O)COC(=O)C2COc3ccccc3O2)cc1 (stereo unspecified),inactive
5,O=C(O)c1ccc(CSc2nc3cccnc3n2Cc2cccc(F)c2)cc1,inactive
6,CN(C)c1cccc2ccccc12,inactive
7,CCOc1ccc(CCNC(=O)c2cc3c(=O)n(C)c4ccccc4c3n2C)cc1,inactive
8,CC12CCC(C(=O)N(NC(=O)c3ccccc3O)C1=O)C2(C)C (stereo unspecified),16.4 µM (active)
9,COC(=O)C(C)Oc1ccc2c(-c3cccc([N+](=O)[O-])c3)cc(=O)oc2c1 (stereo unspecified),inactive
10,Cc1cccc(NC(=O)c2nc(S(=O)(=O)Cc3ccccc3)ncc2Cl)c1,5.8 µM (active)
11,CCc1ccc(NC(=O)CN2C(=O)COc3ccc(S(=O)(=O)N4CCCC4)cc32)cc1,inactive
12,Cc1csc(NC(=S)Nc2cccc(Cl)c2)n1,20.6 µM (active)
13,Cc1ccccc1-c1nc(CS(=O)(=O)CC(=O)Nc2cc(Cl)cc(Cl)c2)c(C)o1,inactive
14,O=S(=O)(NC1CC1)c1ccc(Cl)cc1,inactive
15,C[C@H]1CN(c2ccc(Br)cc2)C(=O)[C@@H]1CC(=O)Nc1ccc(Br)cc1,inactive
16,CCOC(=O)C1CCCN(S(=O)(=O)c2cc(-c3cc(C)no3)ccc2OC)C1 (stereo unspecified),inactive
17,O=[N+]([O-])c1ccc(S(=O)(=O)N2CCN(c3nc(-c4ccccc4)nc4ccccc34)CC2)cc1,inactive
18,COc1cc(NS(=O)(=O)c2cccs2)cc(OC)c1,inactive
19,Cc1ccc(Nc2ccccc2N)cc1,20.6 µM (active)
20,CCOc1ccc(/C=C(\C#N)c2nc3ccccc3c(=O)[nH]2)cc1OC,inactive
21,CCN(CC)C(=O)CSc1nnc(CNc2ccc(F)cc2)n1Cc1ccco1,inactive
22,Cc1ccc(Cc2nc3ccccc3nc2SCC(=O)Nc2cccc(C(F)(F)F)c2)cc1,inactive
23,O=C1N(Cc2ccccc2)c2ccc(Cl)cc2C1(O)c1c[nH]c2ccccc12 (stereo unspecified),inactive
24,Cc1cc2ccccc2n1CCNC(=O)c1ccc(F)cc1,inactive
